# According to PubChem BioAssay (NCI):
# This is part of a sample that, as a whole, favours compounds with a hit. Of some 79,000 tested, about 15% had one in any assay. The source made the active and inactive calls. No stated cut-off is given here; in the data, active means growth inhibition above about 70%; inactive means the rest.
# Assay: NCI Yeast Anticancer Drug Screen. Data for the mlh1 rad18 strain (AID 175)
# Conditions: S. cerevisiae mlh1 rad18 strain growth inhibition; at 5.0 µM (retest, dose inferred, filed as 0.5); active compounds read high
# In short: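 Steps: expose repair-defective yeast to compound; measure growth; express inhibition against vehicle-treated controls.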
row,SMILES,growth inhibition
1,CC(C)(C)CC(C)(C)c1ccc(O)cc1,-9% (inactive)
2,CC[n+]1c(/C=C/c2ccc(N(CCCl)CCCl)cc2)ccc2cc(I)ccc21,99% (active)
3,CCCCCCC1CCC2CCCC(C)N12 (stereo not drawn),2% (inactive)
4,C[N+](C)(C)CC1CCC(C[N+](C)(C)C)C1=O (stereo not drawn),-3% (inactive)
5,CCC[CH2][Sn]1([CH2]CCC)[O]C(=O)c2cc(C)ccc2[O]1,91% (active)
6,COc1ccc(CC2C(=O)NC(C)C(=O)N(C)C3C(=O)N(C)C(Cc4ccc(O)c(c4)Oc4ccc(cc4)C3O)C(=O)NC(C)C(=O)NC(C)C(=O)N2C)cc1 (stereo not drawn),10% (inactive)
7,CC(=O)Nc1cccc([As+](C)(c2cccc(NC(C)=O)c2)c2cccc(NC(C)=O)c2)c1,7% (inactive)
8,COC1OC(COC(C)=O)C(OC(C)=O)C(OC(C)=O)[C]1(OC(C)=O)[Hg][O]C(C)=O (stereo not drawn),99% (active)
9,CCOC(=O)C(NC(=O)C(Cc1ccc(N(CCCl)CCCl)cc1)NC(C)=O)C(C)C (stereo not drawn),-4% (inactive)
10,CN1c2cccc[c]2[Sn]([CH3])([CH3])[c]2ccccc21,98% (active)
11,Cc1ccc(C(=O)OC(C(=O)O)C(OC(=O)c2ccc(C)cc2)C(=O)O)cc1 (stereo not drawn) (tested in a mixture with another compound),19% (inactive)
12,CC(C)(c1ccccc1)c1ccc(O)cc1,-8% (inactive)
13,CC1(C)N=C(N)N=C(N)N1CCCOc1ccc(NC(=O)c2ccc(S(=O)(=O)F)cc2)cc1,-5% (inactive)
14,CC1=CC2OC3CC4OC(=O)/C=C/C=C/C(=O)OCCC(C)C(O)C(=O)OCC2(CC1O)C4(C)C31CO1 (stereo not drawn),96% (active)
15,C=CCOc1cc2c(ccc1=O)-c1c(cc(OC)c(OC)c1OC)CCC2NC(C)=O (stereo not drawn),-5% (inactive)
16,c1ccc2c(c1)[As]=c1ccccc1=[As]2 (stereo not drawn),72% (active)
17,CCC(C)(c1ccc(O)cc1)c1ccc(O)cc1,14% (inactive)
18,COc1cc(C2c3cc4c(cc3[C@@H](Nc3ccc(F)cc3)C3COC(=O)[C@H]23)OCO4)cc(OC)c1O (stereo partly drawn),95% (active)
19,CC(C)(C)OC(=O)NC(CSC(c1ccccc1)(c1ccccc1)c1cccs1)C(=O)O (stereo not drawn),12% (inactive)
20,CCOP(=S)(OCC)OC(c1ccc(Cl)cc1)c1ccc(Cl)cc1,-1% (inactive)

row,SMILES,growth inhibition
1,COc1ccc(OC)c(C=O)c1,-1% (inactive)
2,CC(=O)Oc1cccc2c1CC(C[Se]c1ccccc1)C(=O)O2 (stereo not drawn),11% (inactive)
3,CCOC(=S)S,31% (inactive)
4,CC(NCCN(C)C)C1CC2CCCCN2C1 (stereo not drawn),-3% (inactive)
5,Nc1ncc(CCCCc2ccc(NC(=O)Nc3ccc(S(=O)(=O)F)cc3)cc2)c(N)n1,4% (inactive)
6,CC#N.FC(F)(F)C#CC(F)(F)F.FC(F)(F)C#CC(F)(F)F.FC(F)(F)C#CC(F)(F)F.[W],95% (active)
7,[Cl][Hg][CH2]CC1CC=CCC1 (stereo not drawn),100% (active)
8,CC(=O)O[C@H]1CC[C@H]2[C@@H]3CCC4=CC(=O)CC[C@@H]4[C@H]3CC[C@]12C,0% (inactive)
9,c1ccc(P(CCP(c2ccccc2)c2ccccc2)CCP(c2ccccc2)c2ccccc2)cc1,95% (active)
10,Cc1cc(NCc2ccccc2)c2ccccc2[n+]1CCCCCCCCCC[n+]1c(C)cc(NCc2ccccc2)c2ccccc21,97% (active)
11,CCCCC(CC)CNP(=S)(NCC(CC)CCCC)NCC(CC)CCCC (stereo not drawn),-5% (inactive)
12,Nc1c(Br)cc(Br)c2c1C(=O)c1ccccc1C2=O,9% (inactive)
13,O=[N+]([O-])/C=C/c1cc2c(cc1Br)OCO2,68% (inactive)
14,CC(Br)CN(CC(C)Br)c1ccc2c(c1)Cc1ccccc1-2 (stereo not drawn),2% (inactive)
15,c1ccc2c[n+](CCCCCCCCCC[n+]3ccc4ccccc4c3)ccc2c1,72% (active)
16,CCC[CH2][Sn]([N]=C=S)([N]=C=S)[N]=C=S.O=P(c1ccccc1)(c1ccccc1)c1ccccc1.O=P(c1ccccc1)(c1ccccc1)c1ccccc1,-4% (inactive)
17,CN(CCC(N)CC(=O)NC1C=CC(n2ccc(N)nc2=O)OC1C(=O)O)C(=N)N (stereo not drawn),72% (active)
18,O=C1C=CC(=O)N1c1cccc2ccccc12 (tested in a mixture with another compound),-1% (inactive)
19,CN(C)c1ccc(N=Cc2c([O-])ccc3ccccc23)cc1.[C-]#[O+].[C-]#[O+].[Ir],9% (inactive)

# Same assay, conditions: S. cerevisiae mlh1 rad18 strain growth inhibition; at 50.0 µM (retest, dose inferred, filed as 5.0); active compounds read high
row,SMILES,growth inhibition
1,CC(C)(C)CC(C)(C)c1ccc(O)cc1,99% (active)
2,CC[n+]1c(/C=C/c2ccc(N(CCCl)CCCl)cc2)ccc2cc(I)ccc21,99% (active)
3,CCCCCCC1CCC2CCCC(C)N12 (stereo not drawn),57% (inactive)
4,C[N+](C)(C)CC1CCC(C[N+](C)(C)C)C1=O (stereo not drawn),3% (inactive)
5,CCC[CH2][Sn]1([CH2]CCC)[O]C(=O)c2cc(C)ccc2[O]1,98% (active)
6,COc1ccc(CC2C(=O)NC(C)C(=O)N(C)C3C(=O)N(C)C(Cc4ccc(O)c(c4)Oc4ccc(cc4)C3O)C(=O)NC(C)C(=O)NC(C)C(=O)N2C)cc1 (stereo not drawn),87% (active)
7,CC(=O)Nc1cccc([As+](C)(c2cccc(NC(C)=O)c2)c2cccc(NC(C)=O)c2)c1,11% (inactive)
8,COC1OC(COC(C)=O)C(OC(C)=O)C(OC(C)=O)[C]1(OC(C)=O)[Hg][O]C(C)=O (stereo not drawn),99% (active)
9,CCOC(=O)C(NC(=O)C(Cc1ccc(N(CCCl)CCCl)cc1)NC(C)=O)C(C)C (stereo not drawn),-1% (inactive)
10,CN1c2cccc[c]2[Sn]([CH3])([CH3])[c]2ccccc21,99% (active)
11,Cc1ccc(C(=O)OC(C(=O)O)C(OC(=O)c2ccc(C)cc2)C(=O)O)cc1 (stereo not drawn) (tested in a mixture with another compound),86% (active)
12,CC(C)(c1ccccc1)c1ccc(O)cc1,97% (active)
13,CC1(C)N=C(N)N=C(N)N1CCCOc1ccc(NC(=O)c2ccc(S(=O)(=O)F)cc2)cc1,7% (inactive)
14,CC1=CC2OC3CC4OC(=O)/C=C/C=C/C(=O)OCCC(C)C(O)C(=O)OCC2(CC1O)C4(C)C31CO1 (stereo not drawn),97% (active)
15,C=CCOc1cc2c(ccc1=O)-c1c(cc(OC)c(OC)c1OC)CCC2NC(C)=O (stereo not drawn),78% (active)
16,c1ccc2c(c1)[As]=c1ccccc1=[As]2 (stereo not drawn),99% (active)
17,CCC(C)(c1ccc(O)cc1)c1ccc(O)cc1,99% (active)
18,COc1cc(C2c3cc4c(cc3[C@@H](Nc3ccc(F)cc3)C3COC(=O)[C@H]23)OCO4)cc(OC)c1O (stereo partly drawn),95% (active)
19,CC(C)(C)OC(=O)NC(CSC(c1ccccc1)(c1ccccc1)c1cccs1)C(=O)O (stereo not drawn),99% (active)
20,CCOP(=S)(OCC)OC(c1ccc(Cl)cc1)c1ccc(Cl)cc1,-11% (inactive)

row,SMILES,growth inhibition
1,COc1ccc(OC)c(C=O)c1,14% (inactive)
2,CC(=O)Oc1cccc2c1CC(C[Se]c1ccccc1)C(=O)O2 (stereo not drawn),66% (inactive)
3,CCOC(=S)S,99% (active)
4,CC(NCCN(C)C)C1CC2CCCCN2C1 (stereo not drawn),19% (inactive)
5,Nc1ncc(CCCCc2ccc(NC(=O)Nc3ccc(S(=O)(=O)F)cc3)cc2)c(N)n1,84% (active)
6,CC#N.FC(F)(F)C#CC(F)(F)F.FC(F)(F)C#CC(F)(F)F.FC(F)(F)C#CC(F)(F)F.[W],99% (active)
7,[Cl][Hg][CH2]CC1CC=CCC1 (stereo not drawn),100% (active)
8,CC(=O)O[C@H]1CC[C@H]2[C@@H]3CCC4=CC(=O)CC[C@@H]4[C@H]3CC[C@]12C,89% (active)
9,c1ccc(P(CCP(c2ccccc2)c2ccccc2)CCP(c2ccccc2)c2ccccc2)cc1,95% (active)
10,Cc1cc(NCc2ccccc2)c2ccccc2[n+]1CCCCCCCCCC[n+]1c(C)cc(NCc2ccccc2)c2ccccc21,98% (active)
11,CCCCC(CC)CNP(=S)(NCC(CC)CCCC)NCC(CC)CCCC (stereo not drawn),33% (inactive)
12,Nc1c(Br)cc(Br)c2c1C(=O)c1ccccc1C2=O,-1% (inactive)
13,O=[N+]([O-])/C=C/c1cc2c(cc1Br)OCO2,88% (active)
14,CC(Br)CN(CC(C)Br)c1ccc2c(c1)Cc1ccccc1-2 (stereo not drawn),82% (active)
15,c1ccc2c[n+](CCCCCCCCCC[n+]3ccc4ccccc4c3)ccc2c1,94% (active)
16,CCC[CH2][Sn]([N]=C=S)([N]=C=S)[N]=C=S.O=P(c1ccccc1)(c1ccccc1)c1ccccc1.O=P(c1ccccc1)(c1ccccc1)c1ccccc1,44% (inactive)
17,CN(CCC(N)CC(=O)NC1C=CC(n2ccc(N)nc2=O)OC1C(=O)O)C(=N)N (stereo not drawn),97% (active)
18,O=C1C=CC(=O)N1c1cccc2ccccc12 (tested in a mixture with another compound),-1% (inactive)
19,CN(C)c1ccc(N=Cc2c([O-])ccc3ccccc23)cc1.[C-]#[O+].[C-]#[O+].[Ir],9% (inactive)
